Screens from PubChem BioAssay.
PAX8 reporter = inhibitors of PAX8-driven TPO luciferase reporter, primary screen, RMG-I cells, single concentration; actives 1.2% (n = 360,000); SteadyGlo, 24 h; inhibition, % at 12.6 µM;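 active = mean replicate inhibition at least 60% with every replicate also reaching 60%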;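 also: luciferase light reporting Pax8 driven TPO promoter activity; plate controls were median of neutral control wells for no effect and mitoxantrone controls for full effect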
Shn3 3UTR inh = reduction of Shn3 3'UTR firefly luciferase signal, primary screen, Schnurri-3 inhibitor project, cell-based, Clone20 osteoblasts, set 2; Clone20 osteoblast Shn3 3'UTR firefly luciferase, 24 h; actives 0.52% (n = 360,000); inhibition, % at 12.5 µM;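 active = mean inhibition of at least 75% with every replicate also reaching 75%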;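 also: 0% = median of neutral control wells and 100% = pilot-screen positive control compound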
EWS-Fli block = EWS/Fli-driven NR0B1 reporter inhibitors, primary screen, A673 cells, NR0B1 luciferase, luminescence, MLPCN library. viability-normalised. inhibition, % at 12.6 µM. actives 0.67% (n = 350,000);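 active = mean inhibition of at least 50% after viability correction, with every replicate also passing that limit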;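 also: firefly luciferase signal divided by Alamar Blue viability fluorescence both relative to DMSO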
ABHD5-PLIN5 inh = ABHD5-PLIN5 interaction inhibitors, primary screen, cell lysate, split luciferase complementation, luminescence | inhibition, % at 4 µM | actives 0.78% (n = 360,000) | Split G. princeps luciferase complementation, 4 h;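 active = inhibition above the mean inhibition across every tested compound plus 3 SD, cut at about 22% in these data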;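 also: 0% = DMSO only wells and the 100% control is not disclosed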
Peg3 prom inh = Peg3 promoter-driven luciferase inhibitors, primary screen, cell-based, HeLa, luciferase luminescence; AID 588405, 2011; HeLa PEG-Prom luciferase reporter, overnight; inhibition, % at 20 µM; actives 1.7% (n = 360,000);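 active = inhibition of at least 50% at 20 µM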
MITF TRPM1 inh = inhibitors of MITF-dependent TRPM1 promoter reporter, primary screen, cell-based, SK-MEL-5, single point, luciferase | SK-MEL-5 TRPM1 promoter luciferase, 24 h | inhibition, % at 12.5 µM | actives 0.83% (n = 330,000);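 active = mean inhibition across replicates of 60% or more, whatever share of single replicates reaches that level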
ABHD5-PLIN5 conf = ABHD5-PLIN5 interaction inhibitors, confirmation, biochemical, luminescence; shares compounds with ABHD5-PLIN5 inh; inhibition, % at 4 µM; actives 67% (n = 2,200); AID 651612, 2012; in the data active = inhibition above about 23%;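 also: 0% = DMSO vehicle wells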
HNF4 counter = HNF4 dimerization inhibitors, counter-screen for ABHD5-PLIN5 interaction inhibitor project, biochemical, split-luciferase complementation, luminescence | shares compounds with ABHD5-PLIN5 inh | inhibition, % at 4 µM | actives 77% (n = 2,200);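 active = mean inhibition across replicate wells exceeding the computed hit threshold, cut at about 13% in these data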;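 also: light from luciferase halves that rejoin when HNF4 fusion proteins dimerize; 0% = DMSO only wells and the 100% control is not given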
Target sequence (P41235 whole entry, looked up, the tested form may be a part): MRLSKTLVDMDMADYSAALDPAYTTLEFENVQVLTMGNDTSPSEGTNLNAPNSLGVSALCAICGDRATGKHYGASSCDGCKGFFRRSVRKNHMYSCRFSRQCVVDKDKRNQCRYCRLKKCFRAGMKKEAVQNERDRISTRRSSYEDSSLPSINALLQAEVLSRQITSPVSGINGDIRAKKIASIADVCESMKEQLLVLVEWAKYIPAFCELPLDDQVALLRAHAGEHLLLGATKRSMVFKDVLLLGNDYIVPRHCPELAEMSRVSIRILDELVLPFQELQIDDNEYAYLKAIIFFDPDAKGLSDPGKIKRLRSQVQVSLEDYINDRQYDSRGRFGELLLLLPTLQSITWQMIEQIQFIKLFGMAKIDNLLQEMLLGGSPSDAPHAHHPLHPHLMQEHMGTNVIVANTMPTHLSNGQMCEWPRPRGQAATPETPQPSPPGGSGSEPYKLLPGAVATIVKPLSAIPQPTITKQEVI
Active calls of the source: *; ? = inconclusive; . = not tested or not shown. An excerpt weighted towards active compounds, which were near 3% of everything screened.

SMILES	PAX8 reporter	Shn3 3UTR inh	EWS-Fli block	ABHD5-PLIN5 inh	Peg3 prom inh	MITF TRPM1 inh	ABHD5-PLIN5 conf	HNF4 counter
O=C(Cc1ccccn1)N1CCCCN2[C@H](CO)[C@@H](c3ccc(C#Cc4ccccc4)cc3)[C@@H]2C1	34	.	-3	.	.	.	.	.
O=c1c2ccccc2[se]n1-c1ccccc1	-5	-9	5	81*	-14	4	88*	110*
O=C1C(=O)c2cccc3cccc1c23	15	-17	26	-7	28	2	.	.
Cc1ccc(OC(=O)N(C)C[C@H]2OCc3ccccc3-c3c(n(C)c4ccccc34)C(=O)N([C@H](C)CO)C[C@H]2C)cc1	52	.	.	.	.	.	.	.
Cc1ccc(/C=C2\C(=O)NC(=O)N(CCc3ccc(F)cc3)C2=O)o1	-2	2	11	-3	18	10	.	.
CC=Cc1ccc2n(c1=O)C[C@H]1[C@H](CO)[C@@H](C(=O)OC)[C@@H]2N1CC1CCOCC1 (mixture of isomers)	0	.	-1	.	.	.	.	.
CCOC(=O)[C@]12Cc3cc(C)ccc3[C@H]1N(C1CCCCC1)C(=O)c1ccccc12	86*	.	43	48*	.	.	21	39*
Cc1ccc(N2C(=O)CC(=O)NC2=O)cc1	.	1	5	21	5	4	.	.
O=C1NC(=O)N(c2ccc3c(c2)OCO3)C(=O)/C1=C/c1ccsc1	-149	2	4	30*	8	-7	66*	55*
CCCCCCCSc1cc(OC)c(CCN(C)C)cc1OC	.	-10	.	28*	104*	-3	17	1
O=C(Cc1cccnc1)N1CCCCN2[C@H](CO)[C@@H](c3ccc(C#CC4CCCC4)cc3)[C@@H]2C1	-4	.	1	.	.	.	.	.
CC1CCN(C(CC(=O)c2ccccc2)C(=O)c2ccccc2)CC1 (stereo not given)	-108	10	-40	42*	105*	3	64*	103*
O=C1c2cccc3cccc(c23)C(=O)N1/N=C/c1c(O)n(-c2ccccc2)c(=O)[nH]c1=O	-3	-13	5	24*	-12	18	13	18*
CCOC(=O)[C@]12Cc3ccc(C)cc3[C@H]1N(C1CCCCC1)C(=O)c1cc(OC)ccc12	101*	.	?	43*	.	.	41*	46*
O=C(Cc1ccccn1)N1CCCCN2[C@H](CO)[C@@H](c3ccc(-c4ccc(F)cc4)cc3)[C@H]2C1	0	.	-2	.	.	.	.	.
COC[C@H]1OC(=O)c2coc3c2[C@@]1(C)C1=C(C3=O)[C@@H]2CCC(=O)[C@@]2(C)C[C@H]1OC(C)=O	3	5	7	26*	19	48	8	69*
CN1C(=O)C(=Cc2cn(CC(=O)N3CCCC3)c3ccccc23)C(=O)N(C)C1=O	-8	8	14	45*	14	-3	14	34*
Cc1cc(/C=C2\C(=O)NC(=O)N(c3cccc(F)c3)C2=O)c(C)n1-c1ccc(C(=O)O)c(Cl)c1	-11	-4	2	8	4	-4	.	.
O=C(O)Cn1cc(/C=C2\C(=O)NC(=O)N(c3ccc(Cl)cc3)C2=O)c2ccccc21	13	7	11	36*	10	1	33*	32*
COc1ccc(-c2ccc([C@@H]3[C@@H](CO)N4CCCCN(C(=O)Cc5ccncc5)C[C@H]34)cc2)cc1	12	.	3	.	.	.	.	.
O=C(O)[C@H]1[C@H](CO)[C@H]2Cn3c(ccc(-c4ccccc4)c3=O)[C@@H]1N2CC1CCCCC1	-10	.	2	.	.	.	.	.
O=C(O)[C@@H]1[C@@H](CO)[C@@H]2Cn3c(ccc(-c4cccc(F)c4)c3=O)[C@H]1N2CCc1ccccc1	-1	.	0	.	.	.	.	.
COCC#Cc1ccc([C@@H]2[C@@H](CO)N3CCCCN(C(=O)Cc4ccccn4)C[C@@H]23)cc1	-4	.	-12	.	.	.	.	.
[Cl][Pt+2][Cl].[NH-]C1CCCCC1[NH-] (stereo not given)	-16	-9	-8	36*	-2	9	60*	55*
Cc1cccc(N2C(=O)CC(=O)NC2=O)c1	.	3	.	15	3	9	.	.
SMILES	PAX8 reporter	Shn3 3UTR inh	EWS-Fli block	ABHD5-PLIN5 inh	Peg3 prom inh	MITF TRPM1 inh	ABHD5-PLIN5 conf	HNF4 counter
COc1ccc(C#Cc2ccc([C@@H]3[C@@H](CO)N4CCCCN(C(=O)Cc5cccnc5)C[C@H]34)cc2)cc1	17	.	-16	.	.	.	.	.
CN1C(=O)C(=Cc2ccccc2Oc2ccc(Cl)cc2)C(=O)N(C)C1=O	.	2	.	32*	6	18	55*	52*
COC(=O)[C@H]1[C@H](CO)[C@H]2Cn3c(ccc(/C=C/c4ccccc4)c3=O)[C@@H]1N2C(=O)C1CC1	.	.	22	.	.	.	.	.
COC(=O)[C@H]1N[C@H]2c3ccc(C4=CCCC4)c(=O)n3C[C@H]2[C@@H]1CO	.	.	-1	.	.	.	.	.
CN1C(=O)/C(=C/C=C/c2ccco2)C(=O)NC1=S	8	1	2	26*	6	3	74*	49*
CC(C)(C)n1cccc1/C=C1\C(=O)NC(=O)N(c2ccccc2)C1=O	5	-36	.	13	-6	4	.	.
C#CC1(O)CCC2C3CCC4=C/C(=N/OCC(=O)NCC(=O)NC(C(=O)O)C(C)C)CC[C@]4(C)C3CC[C@@]21C (stereo not given in full)	10	-5	-8	7	-22	.	.	.
COC(=O)[C@@H]1[C@@H](CO)[C@@H]2Cn3c(ccc(-c4ccccc4F)c3=O)[C@H]1N2	1	.	-3	.	.	.	.	.
CCOC(=O)[C@]12Cc3c(cc(OC)c(OC)c3OC)[C@H]1N(C1CCCCC1)C(=O)c1ccccc12	89*	.	48	39*	.	.	20	32*
CCN1/C(=C/C=C/C2=[N+](CC)c3ccccc3C2(C)C)C(C)(C)c2ccccc21	106*	79	59*	52*	96*	.	28*	37*
CC1CCC(C(C)C)C(OC(=O)Cn2c(COc3ccccc3)[n+](C)c3ccccc32)C1 (stereo not given)	91*	60	20	29*	95*	97*	12	8
O=C1NC(=O)C(=Cc2ccco2)C(=O)N1	-9	-5	-14	-16	11	11	.	.
O=C1NC(=O)N(c2ccc3c(c2)OCO3)C(=O)/C1=C/c1cccs1	-7	82	23	29*	32	28	82*	87*
